Assay outcomes: PubChem, several laboratories
CF NFkB block: blocks PAF-induced NF-kB reporter in cystic fibrosis cells | KKLEB NF-kB-GFP reporter, GFP fluorescence overnight | inhibition, % at 5 µM | actives 0.86% (n = 360,000) | AID 588850;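 active means at least 50% inhibition at 5 µM, scaled per plate between neutral and stimulator controls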;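 further: PAF is a Pseudomonas aeruginosa culture filtrate used as stimulus; plate controls were PAF-stimulated DMSO wells for no effect and unstimulated DMSO wells for full effect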
KKLEB tox: counter-screen for CF NF-kB inhibitors: cytotoxicity; KKLEB CF airway cells viability, ATPlite luminescence, overnight; stronger effect = lower value; cells stimulated with P. aeruginosa culture filtrate; activity change (cytotoxicity), % at 5 µM; actives 0.36% (n = 360,000);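 active means corrected activity change at or below -50% at 5 µM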
Mdm2-MdmX inh: human Mdm2/MdmX binding inhibition; AID 485346; SaOS-2 split-luciferase Mdm2/MdmX complementation, luminescence; inhibition, % at 8 µM; O15151+Q00987; actives 3% (n = 330,000);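 active means inhibition of at least 50% at 8 µM in the primary screen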
Target sequence (O15151 whole entry, looked up): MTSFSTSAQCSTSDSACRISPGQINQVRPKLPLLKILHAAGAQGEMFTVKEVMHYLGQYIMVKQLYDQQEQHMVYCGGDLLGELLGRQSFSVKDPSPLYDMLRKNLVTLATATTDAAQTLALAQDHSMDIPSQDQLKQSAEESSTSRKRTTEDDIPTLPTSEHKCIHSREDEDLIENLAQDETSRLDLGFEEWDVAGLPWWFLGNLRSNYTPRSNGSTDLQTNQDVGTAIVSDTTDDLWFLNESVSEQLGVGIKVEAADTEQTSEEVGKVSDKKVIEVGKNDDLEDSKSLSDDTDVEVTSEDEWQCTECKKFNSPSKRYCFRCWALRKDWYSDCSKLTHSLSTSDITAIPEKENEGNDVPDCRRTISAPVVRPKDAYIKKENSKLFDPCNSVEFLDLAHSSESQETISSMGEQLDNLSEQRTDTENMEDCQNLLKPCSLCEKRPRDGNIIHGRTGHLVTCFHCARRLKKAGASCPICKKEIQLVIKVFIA
Target sequence (Q00987 whole entry, looked up): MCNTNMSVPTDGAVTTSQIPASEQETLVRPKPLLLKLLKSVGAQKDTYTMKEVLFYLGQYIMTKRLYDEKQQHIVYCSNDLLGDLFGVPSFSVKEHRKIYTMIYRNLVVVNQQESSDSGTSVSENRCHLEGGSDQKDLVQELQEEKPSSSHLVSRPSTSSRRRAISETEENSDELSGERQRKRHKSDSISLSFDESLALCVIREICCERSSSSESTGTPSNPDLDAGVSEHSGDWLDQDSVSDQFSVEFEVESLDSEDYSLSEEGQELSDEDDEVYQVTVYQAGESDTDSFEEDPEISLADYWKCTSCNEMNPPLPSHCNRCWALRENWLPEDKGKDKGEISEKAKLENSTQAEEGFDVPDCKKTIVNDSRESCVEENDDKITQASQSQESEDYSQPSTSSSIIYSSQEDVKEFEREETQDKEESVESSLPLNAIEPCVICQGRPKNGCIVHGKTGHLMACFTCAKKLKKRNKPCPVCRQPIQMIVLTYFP
Peg3 promoter: inhibitors of Peg3 promoter; actives 1.7% (n = 360,000); AID 588405; inhibition, % at 20 µM; HeLa PEG-Prom luciferase reporter, luminescence, overnight;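 active means inhibition of at least 50% at 20 µM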
LGR2 antag: Drosophila LGR2 receptor signaling inhibition | HEK293 LGR2, CRE-luciferase, bursicon-stimulated, 4 h | inhibition, % at 9.99 µM | actives 0.35% (n = 380,000);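 active means drop in luminescence signal, shown as inhibition above about 50% in the replicate tests, limit read from the data, passing the limit was not always enough; inconclusive means probably only some replicates passing the limit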;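 further: agonist challenge used bursicon conditioned medium at about half maximal strength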
HSP90 inh: inhibitors of HSP90 luciferase refolding in rabbit reticulocyte lysate | luciferase refolding luminescence, 3 h | inhibition, % at 5.6 µM | actives 0.91% (n = 290,000);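 active means inhibition above the screen-wide mean plus 3 SD, computed separately per campaign, cut at about 16% in these data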;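 further: 0% = DMSO wells and 100% = 60 µM geldanamycin wells; inhibitors lower the luminescence because luciferase stays unfolded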
Mdm2-MdmX conf: human Mdm2/MdmX binding inhibition, confirmed. inhibition, % at 8 µM. luminescent assay. AID 489028. shares compounds with Mdm2-MdmX inh. actives 55% (n = 10,000); in the data active means inhibition above about 40%
FLuc counter: full-length luciferase inhibition in Mdm2/MdmX counter-screen; SaOS-2 full-length luciferase counterscreen, luminescence; inhibition, % at 8 µM; actives 77% (n = 6,200); shares compounds with Mdm2-MdmX inh;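 active means mean inhibition at 8 µM reaching about 37%, which flags the compound as non-specific, limit read from the data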;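 further: p53-null SaOS-2 cells with luciferase driven by a doxycycline-inducible promoter; compound on cells about two nights before reading with doxycycline added after day one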
An asterisk follows results filed as active; ? = inconclusive; . = no result given. In the library only some 3.6% were active in any assay of this set; here they are far more common.

SMILES | CF NFkB block | KKLEB tox | Mdm2-MdmX inh | Peg3 promoter | LGR2 antag | HSP90 inh | Mdm2-MdmX conf | others
O=C(Nc1cccc(Cl)c1)N[C@H]1CC[C@@H](CCNC(=O)C2CCOCC2)O[C@@H]1CO | . | . | . | . | -9 | . | .
CCCC(=O)Nc1ccc2c(c1)OC[C@H](C)N(Cc1cncnc1)C[C@H](C)[C@@H](OC)CN(C)C2=O | . | . | . | . | 15 | . | .
c1ccc(-c2nc(NCc3ccco3)c3ccccc3n2)nc1 | 0 | -7 | 65* | 49 | 17 | 2 | -8
C[C@H]1CCCCO[C@H](CN(C)Cc2ccccc2)[C@@H](C)CN([C@@H](C)CO)C(=O)c2cc(NC(=O)c3ccncc3)ccc2O1 | . | . | . | . | -16 | . | .
Cc1ccc(C(=O)NCCNc2nc3cc(C)c(C)cc3cc2C)cc1 | 12 | -12 | 65* | 61* | -9 | 4 | 10
COc1cc(/C=N/Nc2nc(Nc3ccccc3)nc(-n3nc(C)cc3C)n2)cc(OC)c1OC | 72* | 0 | 69* | 32 | -9 | 1 | 66* | FLuc counter=78*
N#Cc1ccc(NC(=O)Nc2ccc(Oc3ccc(NC(=O)Nc4ccc(C#N)cc4)cc3)cc2)cc1 | -11 | 15 | 60* | 57* | 33 | 2 | 74* | FLuc counter=35
CC1=Nc2cc(C(=O)NCCN3CCOCC3)ccc2Sc2c(C)ccc(C)c21 | 1 | -8 | 64* | 9 | 6 | -6 | 52* | FLuc counter=47*
CC(=O)Nc1ccc(S(=O)(=O)N2CCN(c3cc4c(cc3[N+](=O)[O-])n(C)c(=O)n4C)CC2)cc1 | -28 | 11 | 26 | 7 | -2 | -3 | .
CCOC(=O)N(C)C[C@H]1OCc2ccccc2-c2ccccc2C(=O)N([C@@H](C)CO)C[C@@H]1C | . | . | . | . | 5 | . | .
CCCNC(=O)C[C@H]1CC[C@@H]2[C@@H](COc3ccc(NS(=O)(=O)c4ccccc4C)cc3C(=O)N2C)O1 | . | . | . | . | 3 | . | .
Cc1cccc(C(=O)NNC(=O)c2cc3cc4ccccc4nc3s2)c1 | 19 | -12 | 51* | -2 | . | 1 | 7
Cc1cc(Nc2nc3ccccc3[nH]c2=O)n(-c2ccccc2)n1 | -20 | 11 | 39 | 16 | . | 1 | .
C[C@H]1CN([C@@H](C)CO)C(=O)c2cc(C#CC3CCCC3)cnc2O[C@H]1CN(C)S(C)(=O)=O | . | . | . | . | 1 | . | .
O=C(NCc1ccccc1)C1=C[C@@H](c2csc3ccccc23)C[C@@H](OCc2ccc(CO)cc2)O1 | 5 | 0 | 72* | 39 | 13 | 15 | 32
Cc1ccc(CSc2nc3ccncc3n2CC(=O)Nc2cc(C)cc(C)c2)cc1 | -6 | -16 | 8 | -141 | -54 | 3 | .
Cc1cc(N2CCN(C)CC2)nc2ccc(NC(=S)N3CCN(c4cccc(Cl)c4)CC3)cc12 | -5 | 0 | 33 | -12 | 6 | 3 | .
CCCNC(=O)N1[C@H](CNC(=O)CC)[C@H](c2ccc(C3=CCCC3)cc2)[C@@H]1CO | . | . | . | . | -11 | . | .
Cc1ccc(/C=C/C(=O)c2c(C)cc(C)[nH]c2=O)cc1 | 38 | 3 | 70* | 48 | 70* | 4 | 45* | FLuc counter=51*
Cc1ccc(-n2c(O)c(C=NCc3ccccn3)c3ccccc3c2=O)cc1C | -3 | 5 | 51* | 35 | -2 | -4 | 24
CCN1CCN(c2cc(C(C)C)nc3c(-c4ccccc4)c(C)nn23)CC1 | 20 | -22 | 55* | 30 | 1 | 1 | 28
COc1cccc(-c2nnc(SCCC(=O)O)n2C)c1 | -2 | 7 | -5 | 12 | 6 | 2 | .
CC(=O)NCCNc1nc(NC(C)C)nc2cc(-c3ccccc3)sc12 | -9 | 3 | . | -7 | -18 | . | .
O=C(Nc1ccccc1)N[C@H]1CC[C@@H](CCn2cc(C3(O)CCCC3)nn2)O[C@H]1CO | . | . | . | . | 4 | . | .
Cc1noc(C)c1S(=O)(=O)Nc1ccc2c(c1)CC(=O)N([C@H](C)CO)C[C@@H](C)[C@@H](CN(C)C(=O)Nc1cccc3ccccc13)O2 | . | . | . | . | -15 | . | .
SMILES | CF NFkB block | KKLEB tox | Mdm2-MdmX inh | Peg3 promoter | LGR2 antag | HSP90 inh | Mdm2-MdmX conf | others
CC(NC(=O)CSc1nc2sc3c(c2c(=O)n1-c1ccccc1)CCCC3)c1ccccc1 (stereo not drawn) | -9 | -8 | 51* | 11 | . | 1 | 23
Cc1cc(C(=O)Nc2ccc3c(c2)C(=O)N(C)[C@H]2CC[C@@H](CC(=O)N[C@H](C)c4ccccc4)O[C@@H]2CO3)no1 | . | . | . | . | 12 | . | .
Cc1cc(C)c2nc(/N=C(\N)NC(=O)Nc3ccccc3)nc(C)c2c1 | -45 | 3 | 54* | 12 | 1 | 4 | 48* | FLuc counter=70*
Cc1cc(N2CCN(C)CC2)nc2ccc(NC(=S)N3CCN(c4ccc(Cl)cc4)CC3)cc12 | 2 | -1 | 35 | -27 | -3 | 2 | .
COc1ccc(-c2cc(C(=O)N3CCN(c4ccccc4O)CC3)c3ccccc3n2)cc1OC | 16 | -7 | 65* | 16 | -16 | -2 | 35
COC(=O)c1ccc(-n2c(C)cc(C(=O)CCl)c2C)cc1 | 10 | -37 | 94* | 82* | 12 | -2 | 62* | FLuc counter=58*
Cc1sc2nc(C(C)C)nc(SCC(=O)N3c4ccccc4CC3C)c2c1C (stereo not drawn) | 8 | -20 | 56* | 11 | 29 | 2 | 27
O=C(COc1ncnc2ccc(Br)cc12)Nc1ccc(N2CCOCC2)cc1 | 0 | 2 | 12 | 3 | . | -2 | .
C[C@@H]1CN([C@@H](C)CO)C(=O)c2cc(NS(=O)(=O)c3cn(C)cn3)ccc2O[C@@H](C)CCCCO[C@H]1CN(C)C(=O)c1ccncc1 | . | . | . | . | -6 | . | .
O=C(O)C[C@@H]1CC[C@H](NC(=O)c2ccncc2)[C@@H](CO)O1 | . | . | . | . | 3 | . | .
COc1ccc(S(=O)(=O)Nc2ccccc2C(=O)Nc2nc(-c3ccc(F)cc3)cs2)cc1OC | 52* | -41 | 74* | 32 | 25 | -9 | 66* | FLuc counter=63*
O=C(Nc1ccc(Cl)cc1Cl)NC1CCN(S(=O)(=O)c2ccc(F)cc2)CC1 | 14 | -5 | 51* | 38 | -3 | -3 | 42* | FLuc counter=59*
CCOC(=O)/C=C/S(=O)(=O)c1ccc(NC(C)=O)cc1 | 90* | -38 | 68* | 102* | . | 2 | 53* | FLuc counter=21
O=C1N/C(=C\c2ccccc2)c2ccccc21 | -3 | -4 | 18 | -40 | . | 2 | .
COC(=O)c1ccc2c(=O)n(Cc3ccc(C(=O)NCCCN4CCC(C)CC4)cc3)c(=S)[nH]c2c1 | 6 | 2 | -6 | -22 | 1 | 3 | .
